Experimental data reported in PubChem BioAssay (NCATS).
Records with an inconclusive call do not appear. Entries that show only a call come without a potency. Calls of active or inactive are those of the source. Calls come from the whole dose curve.
Potency is the fitted concentration of half-maximal effect.

Each compound was assayed against Atrial natriuretic peptide receptor 1 (Homo sapiens) (UniProt P16066) (assay: Natriuretic polypeptide receptor (hNpr1) antagonism - Pilot screen (AID 1347049)). Details: hNpr1 cells, antagonist mode cGMP read-out; series mostly up to 57.5 µM.
Sequence of Atrial natriuretic peptide receptor 1 (Homo sapiens) (P16066 whole entry, looked up, the tested form may be a part): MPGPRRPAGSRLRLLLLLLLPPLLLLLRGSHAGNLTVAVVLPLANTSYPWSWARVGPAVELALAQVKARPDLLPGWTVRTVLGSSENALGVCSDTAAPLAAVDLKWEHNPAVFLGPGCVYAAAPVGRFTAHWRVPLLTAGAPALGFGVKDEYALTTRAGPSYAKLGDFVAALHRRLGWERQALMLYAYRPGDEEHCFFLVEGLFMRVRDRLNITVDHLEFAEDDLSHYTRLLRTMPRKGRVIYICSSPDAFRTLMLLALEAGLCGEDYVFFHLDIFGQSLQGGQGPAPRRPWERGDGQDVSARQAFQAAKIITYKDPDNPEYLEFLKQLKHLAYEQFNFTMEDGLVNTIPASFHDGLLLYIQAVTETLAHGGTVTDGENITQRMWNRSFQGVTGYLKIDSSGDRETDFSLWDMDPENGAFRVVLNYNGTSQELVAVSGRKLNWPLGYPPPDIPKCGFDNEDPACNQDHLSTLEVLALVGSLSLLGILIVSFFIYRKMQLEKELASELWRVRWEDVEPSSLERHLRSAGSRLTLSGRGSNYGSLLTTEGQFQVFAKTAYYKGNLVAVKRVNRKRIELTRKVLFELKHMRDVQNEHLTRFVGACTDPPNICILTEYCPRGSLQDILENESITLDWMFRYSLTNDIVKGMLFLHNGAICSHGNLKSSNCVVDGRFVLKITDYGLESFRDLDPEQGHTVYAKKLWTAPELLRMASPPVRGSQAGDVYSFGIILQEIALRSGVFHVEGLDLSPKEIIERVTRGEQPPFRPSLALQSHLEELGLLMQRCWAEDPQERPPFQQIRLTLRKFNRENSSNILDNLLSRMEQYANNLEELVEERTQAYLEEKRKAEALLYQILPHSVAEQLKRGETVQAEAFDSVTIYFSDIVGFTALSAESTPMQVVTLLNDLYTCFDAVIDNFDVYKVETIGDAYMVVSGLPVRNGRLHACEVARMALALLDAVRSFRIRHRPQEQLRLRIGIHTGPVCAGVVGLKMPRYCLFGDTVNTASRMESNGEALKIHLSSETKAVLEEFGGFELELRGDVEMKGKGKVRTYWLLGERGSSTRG
Procedure: In order to identify small molecular compounds that inhibit the hNpr1 receptor we developed a high-throughput assay to measure inhibition of the guanylate cyclase activity of the receptor. cGMP production was measured using a circular permutated Firefly luciferase (FLuc) enzyme functionally linked to the cGMP binding domain of human phosphodiesterase 5 (GloSensor technology pGS-40F, (Fan, F. et al. 2008). The cGMP-sensor was expressed in human embryonic kidney 293 (HEK-293) cells and FLuc activity was measured after stimulation with hNrp agonist peptide. hNrp agonists activates the receptor's associated guanylyl cyclase (GC) domain producing cGMP which then binds to the GloSensor resulting in FLuc activation, the enzymatic activity of which can be measured as bioluminescence with addition of luciferin substrate.
F. Fan, B. F. Binkowski, B. L. Butler, P. F. Stecha, M. K. Lewis, K. V. Wood, Novel genetically encoded biosensors using firefly luciferase. ACS Chem Biol 3, 346-351 (2008).
This assay was initially piloted by testing with a small diversity library of compounds with known pharmacological activity.
PROTOCOL TABLES (as described by Inglese J, Shamu CE and Guy RK. 2007)
SEQUENCE No. (e.g., 1, 2, 3, etc.); […] (e.g., Cells, Incubation, Reagent, etc.); VALUE and DESCRIPTION.
1. Cells. Seed 1500 HEK293 cGMP-sensor cells expressing hNpr1 per well in 4uL into Greiner 1536-well white/solid bottom high base, tissue culture-treated plates.
2. Incubation. Incubate plated cells at 37C in 5% CO2, 95% RH overnight.
3. Reagent. Add 1uL per well GloSensor reagent from Promega (2% final concentration) or CO2 independent media vehicle control to respective columns of Greiner 1536-well plates.
4. Incubation. Incubate plated cells at room temperature for 2 h, protect from light.
5. Compounds. Library compounds and A-71915 control added at 23 nL per well, transferred by Pin Tool.
6. Incubation. Incubate plated cells for 30 min. at room temperature, protect from light.
7. Detector. GloSensor baseline pre-read luminescence measured using CCD-based camera (Viewlux).
8. Compound. Add 1uL of hNppA peptide to 0.1 nM final concentration to stimulate hNpr1 or CO2 independent media as vehicle control.
9. Incubation. Incubate treated cells at room temperature for 20 min., protect from light.
10. Detector. GloSensor post-hNppA luminescence measured using CCD-based camera (Viewlux).
NOTES (numbers refer to Sequence numbers above)
1. HEK293 cells expressing hNpr1 and GIP/pGS-40F grown to 85-95% confluence (48-72 h) in T175 culture flasks (CO2 independent media supplemented with 10% FBS, 1% Pen/Strep antibiotics and 1 ug/mL puromycin). Trypsinize and harvest cells from T175 culture flasks and filter through 40 um cell strainer. Cells counted with Invitrogen Countess (30,000,000 - 50,000,000 cells/flask). Cells diluted to a final concentration of 375 cells/uL in CO2 independent media and a Millipore multidrop used to dispense 1500 cells per well (4uL/well) into 9 x 1536-well Greiner White/Solid bottom, high base tissue-culture treated (TC) plates and one Aurora 1536-well Black/Clear bottom, low base, TC plate (for visual inspection of cell health throughout the duration of the assay).
2. Cells incubated overnight at ambient temperature, 24 h. at 37C in 95% RH incubator protected from light, covered with metal lid with gas-exchange holes.
3. Prepare GloSensor Reagent (Promega): Reconstitute GloSensor luciferase substrate by adding 8.2mL Hepes buffer to 250mg substrate, mix well, protect from light and stored at -80C. Prepare a fresh 12% GloSensor solution in CO2 independent supplemented plating media (see above). Mix well and store at ambient temperature, protected from light. 1uL 12% GloSensor Luciferase Reagent added (2% final concentration) to respective columns of 9 x 1536-well Greiner plate with BioRaptr, 1uL CO2 independent plating media added to respective columns as vehicle control with BioRaptr.
4. […]
In the case of O=C(c1ccc(F)cc1)C1CCN(CCn2c(=O)[nH]c3ccccc3c2=O)CC1, the Potency was “inactive”.
For CCCNCC(O)COc1ccccc1C(=O)CCc1ccccc1 (stereo not given), the Potency was “inactive”.
In the case of Cc1cn([C@H]2C[C@H](N=[N+]=[N-])[C@@H](CO)O2)c(=O)[nH]c1=O, the Potency was “inactive”.
With CN1CCC(=C2c3ccccc3C=Cc3ccccc32)CC1 the Potency was “inactive”.
For COc1cc2nc(N3CCN(C(=O)c4ccco4)CC3)nc(N)c2cc1OC, the Potency was “inactive”.
CC#C[C@]1(O)CC[C@H]2[C@@H]3CCC4=CC(=O)CCC4=C3[C@@H](c3ccc(N(C)C)cc3)C[C@@]21C was tested, and the Potency was “inactive”.
For CN(C)CCOC(c1ccccc1)c1ccccc1, the Potency was “inactive”.
For CN1CCN(CCCN2c3ccccc3Sc3ccc(Cl)cc32)CC1, the Potency was “inactive”.
In the case of CN(Cc1cnc2nc(N)nc(N)c2n1)c1ccc(C(=O)N[C@@H](CCC(=O)O)C(=O)O)cc1, the Potency was “inactive”.
In the case of COc1ccccc1OCC(O)CN1CCN(CC(=O)Nc2c(C)cccc2C)CC1 (stereo not given), the Potency was “inactive”.
In the case of O=C(c1ccc(OCCN2CCCCC2)cc1)c1c(-c2ccc(O)cc2)sc2cc(O)ccc12, the Potency was “inactive”.
For C[C@H]1c2cccc(O)c2C(O)=C2C(=O)[C@]3(O)C(O)=C(C(N)=O)C(=O)[C@@H](N(C)C)[C@@H]3[C@@H](O)[C@@H]21, the Potency was “inactive”.
O=C1N(c2ccccc2)c2ccccc2C1(Cc1ccncc1)Cc1ccncc1 was tested, and the Potency was “inactive”.
In the case of NC(=O)OCC(COC(N)=O)c1ccccc1, the Potency was “inactive”.
In the case of C[C@](N)(Cc1ccc(O)c(O)c1)C(=O)O, the Potency was “inactive”.
CCc1cccc2c3c([nH]c12)C(CC)(CC(=O)O)OCC3 (stereo not given) was tested, and the Potency was “inactive”.
For CNCCCC12CCC(c3ccccc31)c1ccccc12, the Potency was “inactive”.
CCCCc1oc2ccccc2c1C(=O)c1cc(I)c(OCCN(CC)CC)c(I)c1 was tested, and the Potency was “inactive”.
In the case of Cc1cc(C(C)(C)C)cc(C)c1CC1=NCCN1, the Potency was “inactive”.
In the case of NC(=O)NO, the Potency was “inactive”.
Nc1nc2c(ncn2COC(CO)CO)c(=O)[nH]1 was tested, and the Potency was “inactive”.
For OCCN1CCN(CCCN2c3ccccc3Sc3ccc(C(F)(F)F)cc32)CC1, the Potency was “inactive”.
In the case of Cc1cc(C(C)(C)C)c(O)c(C)c1CC1=NCCN1, the Potency was “inactive”.
NC(CO)C(=O)NNCc1ccc(O)c(O)c1O (stereo not given) was tested, and the Potency was “inactive”.
With O=c1c(-c2ccc(O)cc2)coc2cc(O)cc(O)c12 the Potency was “inactive”.
With NCCS(=O)(=O)O the Potency was “inactive”.
With O=c1[nH]cc(F)c(=O)[nH]1 the Potency was “inactive”.
For CN(C)C(=O)C(CCN1CCC(O)(c2ccc(Cl)cc2)CC1)(c1ccccc1)c1ccccc1, the Potency was “inactive”.
For CC(C)NCC(O)COc1ccc(CCOCC2CC2)cc1 (stereo not given), the Potency was “inactive”.
For NCCc1cnc[nH]1, the Potency was “inactive”.
In the case of COc1ccc2[nH]cc(CCNC(C)=O)c2c1, the Potency was “inactive”.
With COc1ccccc1N1CCN(CC(O)COc2cccc3ccccc23)CC1 (stereo not given) the Potency was “inactive”.
In the case of CN(C)c1nc(N(C)C)nc(N(C)C)n1, the Potency was “inactive”.
For OCCN(CCO)c1nc(N2CCCCC2)c2nc(N(CCO)CCO)nc(N3CCCCC3)c2n1, the Potency was “inactive”.
In the case of CCOC(=O)c1ncn2c1CN(C)C(=O)c1cc(F)ccc1-2, the Potency was “inactive”.
In the case of CN1CCN2c3ccccc3Cc3ccccc3C2C1 (stereo not given), the Potency was “inactive”.
In the case of O=C(Nc1ccc([N+](=O)[O-])cc1Cl)c1cc(Cl)ccc1O, the Potency was 953 nM (active).
With COc1nc(C)nc(Cl)c1NC1=NCCN1 the Potency was “inactive”.
CCC1(c2ccccc2)C(=O)NCNC1=O was tested, and the Potency was “inactive”.
With CC(C)(Oc1ccc(C2CC2(Cl)Cl)cc1)C(=O)O (stereo not given) the Potency was “inactive”.
